High-throughput results from PubChem BioAssay.
Shown are actives, neighbours in structure and some others; about 4.8% of the full set was active somewhere.
ssDAF12 agonist – S. stercoralis DAF-12 nuclear receptor activators, primary screen, cell-based, luminescence, HEK293, GRIP1 co-expression, lit1-tk-luc. Nuclear hormone receptor DAF-12 (Strongyloides stercoralis). activation, % at 6.8 µM. 370,000 tested, 1% active. HEK293 ssDAF-12/GRIP1 lit1-tk-luc reporter; % of 3 µM dafachronic acid response;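 active = activation above the mean over all tested compounds plus 3 SD, cut at about 0.9% in these data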;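 also: 0% = DMSO-only wells and 100% = 3 µM delta7-dafachronic acid wells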
hcDAF12 agonist – H. contortus DAF-12 nuclear receptor activators, primary screen, cell-based, luminescence, HEK293, lit1-tk-luc reporter. HEK293 hcDAF-12 lit1-tk-luc reporter; 0% DMSO, 100% Δ7-dafachronic acid. activation, % at 6.8 µM. 370,000 tested, 1.4% active. AID 652067, 2013;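 active = activation above the mean of all tested compounds plus 3 SD, cut at about 5.5% in these data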;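 also: 100% = response to 3 µM Δ7-dafachronic acid high control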
hgDAF-12 ag – H. glycines DAF-12 receptor agonists, primary screen, cell-based, luminescence, HEK293, GAL4 fusion, UAS-luciferase. 370,000 tested, 1.8% active. Nuclear hormone receptor DAF-12 (Heterodera glycines), GAL4 fusion. AID 687014, 2013. activation, % at 6.8 µM. HEK293 GAL4-hgDAF12 UAS-luciferase reporter, agonist luminescence; normalized to butyrate control;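 active = activation above a cutoff set at the mean of all screened compounds plus 3 SD, cut at about 10% in these data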;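 also: 0% = DMSO wells and 100% = sodium butyrate wells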
SMARCA2 activ – SMARCA2 (BRM) function activators, primary screen, cell-based, luminescence, high throughput | MG213 cells, MMTV-luciferase reporter, dexamethasone, overnight | activation, % at 9.1 µM | 370,000 tested, 1% active; in the data active = activation above about 7.8%;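 also: 0% = vehicle wells and 100% = reference activator wells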
DAX1 inh-1 – DAX1 (NR0B1) inhibitors on StAR promoter, primary screen, cell-based, luminescence, SF-1 (NR5A1), full-length DAX-1; HEK293T StAR-luciferase reporter, SF-1/DAX-1 repression relief; inhibition, % at 6.8 µM; 370,000 tested, 1.1% active;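 active = inhibition above the mean over all tested compounds plus 3 SD, cut at about 3.6% in these data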;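 also: 0% = DAX-1 cells with DMSO and 100% = cells lacking DAX-1 with DMSO; higher inhibition means more luminescence from relief of DAX-1 repression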
DAX1 inh-2 – DAX1 (NR0B1) inhibitors, primary screen, cell-based, HEK293, Gal4-DAX1, luciferase luminescence. Nuclear receptor subfamily 0 group B member 1 (Homo sapiens), P51843. HEK293 Gal4-DAX1 luciferase reporter. AID 504766, 2011. 340,000 tested, 0.99% active. inhibition, % at 6.75 µM;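 active = inhibition above the mean over all tested compounds plus 3 SD, cut at about 4.2% in these data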;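 also: 0% = DAX1-transfected cells with DMSO and 100% = empty-vector control cells with DMSO; inhibition shows as a rise in luminescence from relieved DAX1 repression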
Target sequence (P51843 207-470 limits assumed): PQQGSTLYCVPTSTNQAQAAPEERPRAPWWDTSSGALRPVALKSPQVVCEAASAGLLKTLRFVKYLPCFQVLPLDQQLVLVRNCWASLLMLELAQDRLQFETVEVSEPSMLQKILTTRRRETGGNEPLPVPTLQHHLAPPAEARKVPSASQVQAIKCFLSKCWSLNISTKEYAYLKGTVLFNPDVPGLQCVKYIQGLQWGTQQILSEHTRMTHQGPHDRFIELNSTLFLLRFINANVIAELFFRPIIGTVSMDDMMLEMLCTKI
The depositor's hits bear a star; / = not tested or not shown.

SMILES | ssDAF12 agonist | hcDAF12 agonist | hgDAF-12 ag | SMARCA2 activ | DAX1 inh-1 | DAX1 inh-2
O=P(c1ccccc1)(c1ccccc1)C1CCCO1 (stereo not given) | -1 | 0 | -2 | -2 | 1 | 4.3*
O=C(O)c1cccc(COc2ccccc2Cl)c1 | 0 | 4 | 7 | -2 | 4.5* | -6
CCc1nnc2n1N=C(c1ccc(Cl)cc1)CS2 | -1 | -1 | -1 | -4 | 0 | 2
CSc1ccccc1OCc1cc(C(=O)N(C)Cc2nonc2C)no1 | -1 | 2 | 3 | 3 | 4.0* | 2
COc1cccc(-c2cccc(NC(=O)C3CCN(C4CCOCC4)CC3)c2)c1 | 1.5* | 0 | -1 | -1 | 1 | 2
CCCCc1nc2ccccc2[nH]1 | -2 | 0 | 2 | 0 | 1 | 0
COc1ccc(CCCC(=O)O)c(C)c1 | 1.5* | 0 | -1 | -1 | 0 | 1
O=C(O)C1Cc2[nH]cnc2C(c2ccccc2O)N1 (stereo not given) | 0 | 6.0* | 1 | -1 | 0 | 1
CCOC(=O)c1c(NC(=O)C2C3C=CC(C3)C2(C)C(=O)O)sc2c1CCCC2 (stereo not given) | -1 | -1 | -4 | -2 | -1 | 0
Cn1c(CCN2CCCCC2)nc2cc(NC(=O)NC3CCCCC3)ccc21 | -1 | 0 | -3 | 4 | 1 | 1
Oc1cccc(C2c3[nH]c4ccccc4c3CCN2Cc2ccoc2)c1 (stereo not given) | 1.4* | 4 | 0 | -1 | 1 | 1
COc1ccc(NC(=O)CCNC(=O)N2CC(=O)Nc3ccccc32)cc1 | -1 | 0 | 3 | -2 | 1 | 1
CCN(C(=O)COC(=O)c1nc(Cl)ccc1Cl)C1CCS(=O)(=O)C1 (stereo not given) | -1 | 0 | 1 | 2 | 3 | 1
Cc1ccc(NC(=O)COC(=O)c2ccccc2Nc2ccccc2)cc1 | -1 | 0 | -1 | -3 | 0 | -1
COc1ccc(-c2cc(C(=O)N3CCCc4ccccc43)no2)cc1 | -2 | 0 | 5 | 1 | 0 | 0
COc1ccc(Cc2nc(N)nc(N)n2)cc1 | 0 | -2 | -1 | 0 | 0 | 1
CN(C)C=Nc1ccc(Cn2cnc3nc4ccc(Cl)cc4cc3c2=O)cc1 | 0 | 4 | 2 | -5 | 1 | /
COc1ccc(CN(C(=O)c2cccs2)c2ccccc2)cc1 | -2 | 1 | -1 | -3 | -1 | 0
COC(=O)c1cc2c(c3c4cc(F)ccc4n(S(=O)(=O)c4cccc(C)c4)c13)C(=O)N(Cc1ccco1)C2 | -1 | 1 | -2 | 3 | -2 | /
OC(COc1ccc2ccccc2c1)CN1CCN(c2ccc(F)cc2)CC1 (stereo not given) | 0 | 0 | 0 | 1 | 0 | 6.9*
O=C(Nc1ccc(N2CCN(Cc3ccccc3)CC2)cc1)c1ccccc1[N+](=O)[O-] | -1 | -1 | 3 | 0 | 0 | 2
CC(C)c1ccc(/C=C/C(=O)N2CCOCC2)cc1 | 0.9* | 0 | 6 | 3 | 3 | 6.2*
CC(=O)Nc1nnc(-c2ccc3c(c2)CCCC3)o1 | 0 | 2 | 11* | 7 | 3.8* | 1
COc1cc(/C=N/n2cnnc2)ccc1OCC(=O)N1CCOCC1 | -1 | 0 | -3 | 0 | 0 | 4.9*
CCOc1ccc(S(=O)(=O)Nc2cccc(C(=O)NCC(c3ccccc3)N(C)C)c2)cc1 (stereo not given) | -1 | -1 | 3 | 3 | 3.6* | 1
SMILES | ssDAF12 agonist | hcDAF12 agonist | hgDAF-12 ag | SMARCA2 activ | DAX1 inh-1 | DAX1 inh-2
Cc1cccc(NC(=O)Cn2c(O)c(N=NC(=O)c3ccccc3O)c3ccccc32)c1 | 1 | 6.0* | 2 | -6 | 0 | -1
Cc1ccc(NC(=O)CS(=O)CC(=O)Nc2ccccc2-c2ccc(C)o2)cc1 (stereo not given) | -1 | -1 | -1 | 0 | 1 | 0
Cc1cccc2sc(N(CCCN(C)C)C(=O)COc3ccc(Cl)cc3)nc12 | -1 | 0 | 1 | 0 | 1 | 4.3*
CCc1cccc(CC)c1NC(=S)NCc1nc2ccccc2[nH]1 | 0 | 2 | 1 | 0 | 0 | 5.4*
COc1cc(/C=N\NC(=O)OC(C)(C)C)ccc1OC(=O)c1ccco1 | -1 | 1 | 2 | 0 | 0 | /
Cc1ccc(S(=O)(=O)c2c(C)c(C)c(C)[nH]c2=O)cc1 | -1 | 1 | -1 | -1 | 0 | -1
CC(C)CNC(=O)NC(=O)COC(=O)c1cccc(NS(=O)(=O)c2ccc(F)c(F)c2)c1 | -1 | -2 | -2 | -2 | -1 | -2
CC(C)(C)NC(=O)NC(=O)COC(=O)CNS(=O)(=O)c1ccc(Br)cc1Cl | 0 | 0 | 5 | 1 | 0 | 5.8*
c1ccc(N2CCN(c3nccn4ccnc34)CC2)nc1 | 1 | 5 | 10 | 1 | 4.0* | /
O=C(C1CCCO1)N1CCc2ccccc21 (stereo not given) | 1.8* | 5 | 3 | -4 | 1 | 0
CCOC(=O)[C@]12CCCC=C1N(Cc1ccc(OC)cc1)C(=O)[C@@H]2CC(=O)NCc1ccc(C)o1 | -1 | -4 | -1 | 0 | -2 | /
O=C(CCn1nnc2ccccc21)N1CCN(Cc2ccc3c(c2)OCO3)CC1 | -2 | -1 | -3 | -6 | -1 | /
CCOc1ccc(N(CC(=O)Nc2ccc(F)c(F)c2)S(=O)(=O)c2c(C)noc2C)cc1 | -1 | -1 | -1 | -1 | 1 | 4.4*
COc1ccc2nc(NC(=O)C3CCCN(S(=O)(=O)c4cccc5nsnc45)C3)sc2c1 (stereo not given) | -2 | -1 | 0 | -2 | -1 | -1
O=C1NCC(O)=C1C=NCCO | 0 | 0 | 3 | -2 | -1 | 0
COC(=O)c1ccccc1NC(=O)CS(=O)(=O)Cc1nc(-c2ccc(C)cc2)oc1C | 1.1* | 3 | -2 | -1 | 1 | -1
CC1=NN(c2ccccc2)C(=O)C1C(=O)C(=O)Nc1ccc(F)cc1 (stereo not given) | -1 | 4 | 11* | 2 | 4.3* | 0
c1ccc(C2=NC(c3ccccc3)CC2)cc1 (stereo not given) | 0 | 0 | 5 | 0 | 0 | 1
N#Cc1ccc(NC(=O)CSc2cn[nH]n2)cc1 | -1 | 1 | 1 | 0 | -1 | 0
O=C(O)c1cccc(N/N=C/c2cc(Br)cc(Br)c2O)c1 | 0 | 2 | 6 | 2 | 1 | 1
CCCCN(C(C)=O)C1CC(=O)N(c2ccc(OCCC)cc2)C1=O (stereo not given) | -1 | 0 | 1 | -1 | 0 | 8.6*
O=C(COc1ccccc1Cc1ccccc1)NCCCN1CCOCC1 | -1 | -2 | -1 | 0 | 0 | 1
CC(C)CC(=O)Nc1ccc([N+](=O)[O-])cc1Cl | -1 | -1 | 1 | -1 | 1 | 4.3*
CN(C)c1ccc(S(=O)(=O)N(C)C)cc1[N+](=O)[O-] | -1 | -2 | 0 | -2 | 0 | 1
